Screening results as filed in PubChem BioAssay.
An excerpt weighted towards active compounds, which were near 1.5% of everything screened.
Mtb MenB inh: M. tuberculosis MenB inhibitors, primary screen, biochemical, absorbance. 1,4-dihydroxy-2-naphthoyl-CoA synthase (Mycobacterium tuberculosis (strain ATCC 25618 / …. MenB enzyme assay, absorbance read-out. inhibition, % (no concentration beside the values). 100,000 tested, 0.43% active. AID 540299, 2011; in the data active = inhibition above about 21%, passing the limit was not always enough
MbtI inh: MbtI salicylate synthase inhibitors, primary screen, biochemical, fluorescence intensity; 100,000 tested, 0.89% active; purified MbtI enzyme, fluorescence intensity read-out; inhibition, % (no concentration beside the values); P9WFX0; in the data active = inhibition mostly above about 56%, no sharp cut-off; inactive = mostly below about 77%
Polio RdRp inh: poliovirus RdRp elongation inhibitors, primary screen, biochemical, fluorescence polarization, total intensity; Genome polyprotein (Poliovirus type 1 (strain Mahoney)), P03300; poliovirus polymerase elongation; hits give low values; % elongation, % (compound at 16.7 µg/mL); 150,000 tested, 0.66% active; in the data active = % elongation below about 90%
Target sequence (P03300 1749-2209 limits assumed): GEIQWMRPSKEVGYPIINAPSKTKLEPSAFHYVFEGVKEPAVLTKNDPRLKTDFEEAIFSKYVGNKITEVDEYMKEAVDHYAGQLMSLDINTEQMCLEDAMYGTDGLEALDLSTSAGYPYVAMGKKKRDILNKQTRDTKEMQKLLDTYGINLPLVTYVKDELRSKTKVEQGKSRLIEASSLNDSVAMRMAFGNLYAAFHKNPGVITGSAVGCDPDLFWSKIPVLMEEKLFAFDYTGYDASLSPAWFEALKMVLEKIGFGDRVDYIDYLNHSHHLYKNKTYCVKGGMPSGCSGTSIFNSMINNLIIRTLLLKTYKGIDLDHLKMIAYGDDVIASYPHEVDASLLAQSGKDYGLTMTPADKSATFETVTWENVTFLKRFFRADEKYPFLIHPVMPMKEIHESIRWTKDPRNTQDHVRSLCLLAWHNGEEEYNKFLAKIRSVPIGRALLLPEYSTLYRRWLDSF
* hit, by the source's call; · = no result given.

SMILES	Mtb MenB inh	MbtI inh	Polio RdRp inh
CCCC(C)C(=O)Nc1nnc(C(C)C)s1 (stereo not given)	-21	·	91
CCN1CCCC1CNC(=O)Cn1c(=O)c2cccn2c2ccccc21 (stereo not given)	19	10	100
CCOC(=O)CSc1nc2ccccc2n1Cc1ccccc1	-22	-3	99
CN(C)C(=O)N1CCN(S(=O)(=O)c2ccccc2)CC1	37*	2	101
c1ccc2c(c1)COC1(CCCCC1)N2	38*	1	102
COc1ccc(OC)c(-c2csc(=NC(C)C)n2/N=C2\C(=O)N(C)c3ccccc32)c1	-46	6	56
O=c1sc2c(n1-c1ccccc1)SCC1COc3ccccc3C21 (stereo not given)	-17	21	95
COC(=O)c1ccc(COC(=O)/C=C/c2ccc3c(c2)OCO3)o1	-10	12	107
S=c1nc(C2CC2)[nH]c2ccccc12	12	92*	98
C=CCNc1nnc(SCC(=O)N2CCC(C(N)=O)CC2)s1	-17	-4	100
CN(C(=O)CSc1nncc2ccccc12)c1ccccc1	·	3	102
CN1CCN(S(=O)(=O)c2cccc3cccnc23)CC1	-14	·	106
O=C(O)C1CC1c1ccccc1 (stereo not given)	-34	-10	99
COc1ccc(CC(C(=O)O)C(=O)O)cc1OC	·	-5	·
CCOc1ccc(NC(=O)CCCn2c(=O)c3cccn3c3ccccc32)cc1	-22	6	104
O=C(O)c1cc(=O)c2cc(Br)ccc2o1	-5	·	106
Cc1ccc(S(=O)(=O)CC(=O)Nc2sc3c(c2C(N)=O)CCCC3)cc1	·	·	110
O=C1c2ccccc2C(=O)c2c1oc1c3c(ccc21)OCN(CCCn1ccnc1)C3	-2	8	84*
CC(C)n1c(SCC(=O)Nc2ccccc2)nc2ccccc2c1=O	-8	-5	97
CCOC(=O)Nc1cc(Cl)ccc1Cl	-24	-11	102
O=C(CSc1ncccn1)N1N=C(c2ccc(Cl)cc2)CC1c1ccco1 (stereo not given)	-33	9	100
S=C(NCc1ccc2c(c1)OCO2)N(Cc1ccco1)Cc1cccs1	-39	60*	88*
COc1ccc2c(c1)cc1n2CCN=C1N	-5	·	89*
CCC(Sc1nnc(N)s1)C(=O)Nc1ccc(S(N)(=O)=O)cc1 (stereo not given)	2	-1	102
O=c1cc(CSc2ccc(Cl)cc2)[nH]c(=S)[nH]1	-79	58*	99
SMILES	Mtb MenB inh	MbtI inh	Polio RdRp inh
N#CSC12CN3CN(CN(C3)C1)C2	33*	6	99
CC1(C)Cc2c(c(N3CCNCC3)[nH]c(=S)c2C#N)CO1	-9	95*	102
COC(=O)c1ccc(OCC2c3cc(OC)c(OC)cc3CCN2C(=O)c2cccc(C)c2)cc1 (stereo not given)	·	·	101
O=C(CN1C(=O)CCC1=O)Nc1nc2ccccc2s1	4	22	100
COC(=O)c1ccc(NC(=O)CSC2=Nc3ccccc3C3CC=NN23)cc1 (stereo not given)	-83	-1	·
Cc1cc(C)nc(S/C=C/C(=O)c2ccc(Cl)cc2)n1	-5	-8	108
CCCN(C(=O)Cc1noc2ccc(C)cc12)c1ccc(Cl)c(Cl)c1	3	-18	101
CN(N)P(=S)(c1ccccc1)N(C)N	4	93*	76*
O=C1C=C(Nc2ccc(F)c(C(F)(F)F)c2)c2ccccc2C1=O	-4	·	62*
OCc1cnn(-c2ccccc2)c1	-2	-15	103
Cc1ccc(NC(=O)C(C)Nc2cccc(-c3nnc4n3CCCCC4)c2)cc1 (stereo not given)	-15	29	105
Cc1cc(C)n(C(=O)c2cccs2)n1	5	1	103
CCOc1cccc(NC(=O)C2CC(=O)N(C)C(=Nc3cccc(OC)c3)S2)c1 (stereo not given)	·	·	106
CCOC(=O)c1ccc(N2C(=O)c3n[nH]c(-c4ccco4)c3C2c2cccc(O)c2)cc1 (stereo not given)	·	·	111
O=C(OCC1CCNCC1)c1ccc2c(c1)OCO2	3	36	103
COc1cc(C2=Nc3c(c(C)nn3-c3ccccc3)P(=O)(N3CCOCC3)O2)cc(OC)c1OC (stereo not given)	-34	-10	103
O=C(NCCn1cccc1)c1cccc2ccccc12	6	53*	102
O=C(/C=C/C(=O)c1ccccc1)c1ccccc1	-9	102	99
C=CCNC(=S)NNc1nccc(-c2cccnc2)n1	-6	29	100
NC(=O)CSc1ncnc2c1cnn2-c1ccccc1	-20	14	101
Brc1cccc(-c2cn3nc(C4CC4)sc3n2)c1	-3	-3	103
CCC1CCCCN1CCCNC(=O)c1cn(C)c2ccc(S(=O)(=O)N(C)C3CCCCC3)cc2c1=O (stereo not given)	·	·	30*
Cc1c(C(=O)NCCCN2CCCCC2)sc2nc3n(c(=O)c12)CCCC3	3	2	100
